From PubChem BioAssay
Rows were chosen to be rich in hits. Some 7.3% of all compounds tested hit in one or more screens of this group.
Gal4-VP16 FLuc: inhibits Gal4-VP16 luciferase reporter, ROR gamma counter-screen. 310,000 compounds, 3.5% hits. Potency, µM (titrated, usually from 53.6 µM), for inactives: at the highest dose activity, negative = inhibition, actives largely listed as inhibitors. Drosophila S2 Gal4-VP16 UAS-luciferase, luminescence, 20 h;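 note: Gal4-VP16 expression switched on by copper sulfate through the metallothionein promoter; nearly all actives have a fitted effect of over 50% in size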
Tau FP inhib: inhibitors of human tau fibril formation. Potency, µM (highest dose often 57.7 µM), for inactives: top-dose activity, negative = inhibition, most hits filed as inhibitors. K18 P301L tau heparin fibrillization, Alexa594 FP, 6 h. 280,000 compounds, 0.39% hits. P10636. AID 1468; note: nearly all actives have a fitted effect of over 55% in size
Target sequence (P10636 561-689 P618L limits assumed): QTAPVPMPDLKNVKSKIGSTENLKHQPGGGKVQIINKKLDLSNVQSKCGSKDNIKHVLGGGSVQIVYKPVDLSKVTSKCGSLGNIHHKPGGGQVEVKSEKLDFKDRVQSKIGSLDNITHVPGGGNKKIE
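Human tau K18 […] P301L fragment, 15 uM unlabeled plus 0.24 uM Alexa 594-labeled tau (final), with compound and 20 uM heparin in 100 mM sodium acetate pH 7; 6 hr at 37 C, then Alexa 594 FP read.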
Tau fibril ThT: inhibitors of human tau fibril formation, thioflavin T binding; recombinant tau K18 P301L, heparin-induced fibrillization, ThT fluorescence; Potency, µM (titrated, usually from 57.4 µM), without a hit: at the highest dose activity, negative = inhibition, most hits filed as inhibitors; 270,000 compounds, 2.1% hits; note: nearly all actives have a fitted effect of over 55% in size
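K18 P301L tau (15 uM + 0.24 uM Alexa 594-tagged), heparin 20 uM, NaOAc pH 7, 6 h 37 C; ThT 30 uM, 1 h RT, ex 450/em 510 nm.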
Tau fluor counter: counter-screen for tau fibril formation inhibitors. tau K18 P301L Alexa594 fluorescence, heparin fibrillization. 280,000 compounds, 0.93% hits. Potency, µM (titrated, usually from 57.7 µM), for inactives: top-dose activity change, negative = decrease; note: nearly all actives have a fitted effect of over 55% in size
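Human tau K18 P301L (15 uM unlabeled, 0.24 uM Alexa 594-labeled) in 100 mM sodium acetate pH 7 with 20 uM heparin, 6 hr at 37 C. ThT 30 uM added, 1 hr ambient; Alexa 594 FP and total fluorescence read at 555/632 nm.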
RORg inh: blocks mouse ROR gamma transcriptional activity. P51450. Drosophila S2 Gal4-RORgamma UAS-luciferase reporter, 20 h. Potency, µM (series often up to 53.6 µM), inactives show at the highest dose activity change, negative = inhibition, hits mostly inhibitors. 310,000 compounds, 5.4% hits. AID 2551; note: nearly all actives have a fitted effect of over 60% in size
Target sequence (P51450 whole entry, looked up, the tested form may be a part): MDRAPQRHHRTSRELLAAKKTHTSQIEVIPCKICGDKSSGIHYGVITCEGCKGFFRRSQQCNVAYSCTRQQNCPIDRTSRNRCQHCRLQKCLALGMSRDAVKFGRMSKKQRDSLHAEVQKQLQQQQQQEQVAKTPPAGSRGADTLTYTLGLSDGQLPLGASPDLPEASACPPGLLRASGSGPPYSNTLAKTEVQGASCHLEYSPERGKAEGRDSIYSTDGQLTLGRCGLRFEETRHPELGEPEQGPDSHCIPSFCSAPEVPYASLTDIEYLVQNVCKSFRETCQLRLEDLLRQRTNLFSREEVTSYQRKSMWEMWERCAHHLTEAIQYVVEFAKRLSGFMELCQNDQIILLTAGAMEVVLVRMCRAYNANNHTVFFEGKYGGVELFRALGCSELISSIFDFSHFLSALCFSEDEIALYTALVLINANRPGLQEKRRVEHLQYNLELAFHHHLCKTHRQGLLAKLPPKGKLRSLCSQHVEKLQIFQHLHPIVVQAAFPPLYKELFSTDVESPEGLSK
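In this cell-based reporter format, copper sulfate (700 uM final) drives Gal4–ROR gamma fusion expression from a metallothionein promoter in Drosophila Schneider cells; compounds preincubated 1 hr, reporter read after 20 hr at ambient temperature.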
Active calls of the source: *; ? = inconclusive; nt = no result given; [ ] = dose if it differs, or a comment. Calls come from the whole dose curve; as a rule, active = well fitted curve in the direction sought with a large enough effect; inconclusive = small, poorly fitted or top-dose-only effect, or another doubt; inactive = no such curve, though single readings can be large; an effect the other way counts as inactive or inconclusive. % is set by controls: 0 for no effect and ±100 for the full control effect; potency is the fitted concentration of half-maximal effect.

SMILES	Gal4-VP16 FLuc	Tau FP inhib	Tau fibril ThT	Tau fluor counter	RORg inh
Cc1nc(NC(N)=S)sc1C(=O)Nc1ccccc1	-13.0%	0.0%	-7.6%	-8.4%	11.2µM*
O=c1c2ccccc2nc2ccc(NCc3ccco3)nn12	-11.9%	22.4µM*	17.8µM*	-22.5%	-7.5%
CCn1c(Cc2ccc(OC)cc2)nc2ccccc21	35.5µM*	nt	nt	nt	11.2µM*
NCCC[C@@H](CC(=O)N[C@@H]1CCNC[C@H]1C(=O)N[C@H](CC(=O)N[C@@H](CCC(=O)O)CC(=O)O)Cc1ccccc1)NC(=O)C[C@H](Cc1ccccc1)NC(=O)[C@@H]1CCCC[C@H]1N	1.2%	-4.5%	-5.7%	-2.6%	21.0%
Cc1ccc(/C=N/NC(=O)C(C)Oc2cccc3ccccc23)o1 (configuration not stated)	?	nt	nt	nt	15.8µM*
O=C(NC(=S)Nc1ccc2c(c1)OCCO2)c1cccc(Br)c1	?	?	-15.4%	?	5.01µM*
Cc1noc(C)c1-c1ccc2ncnc(NCc3ccccc3F)c2c1	11.2µM*	nt	nt	nt	-9.3%
N#CC1=C(N)Oc2ccccc2C12C(=O)Nc1n[nH]c(-c3ccccc3)c12 (configuration not stated)	-8.8%	2.0%	-4.1%	-2.7%	9.8%
CCOC(=O)C1CCCN(C(=O)Cn2ncn3c(cc4sc(CC)cc43)c2=O)C1 (configuration not stated)	nt	2.6%	2.0%	3.9%	nt
O=[N+]([O-])c1ccc(/C=N/Nc2nc(N3CCCCC3)nc(N3CCCCC3)n2)cc1	-9.3%	11.0%	?	?	-13.3%
N#Cc1nc(/C=C/c2ccc(F)cc2)oc1N1CCCCCC1	nt	0.2%	-17.2%	?	nt
COC(=O)C1=C(C)N(c2ccccc2)C(=S)NC1c1ccccc1C(F)(F)F (configuration not stated)	?	-5.8%	-10.1%	-13.9%	3.16µM*
Cc1ccc(NC(=S)NCCc2c[nH]c3ccccc23)c(C)c1	17.8µM*	11.7%	-6.2%	-28.6%	7.94µM*
O=[N+]([O-])c1ccc(-c2nc(-c3cccs3)c(-c3cccs3)[nH]2)cc1	?	?	5.62µM*	7.94µM*[quencher]	?
COC(=O)c1cccnc1Oc1ccccc1	1.5%	6.8%	5.0%	6.7%	-8.7%
Cc1ccc(CNCC(=O)Nc2ccc(N3CCOCC3)cc2)cc1	-8.0%	9.4%	-17.5%	-9.9%	5.1%
COC(=O)c1ccc(/C=N/NC(=S)NC(C)C)cc1	7.08µM*	3.1%	0.6%	4.8%	2µM*
C/C(=N\NC(=O)c1ccccc1O)c1cccc(NC(=O)c2ccccc2)c1	4.1%	nt	nt	nt	?
COCCCNC(=S)NNC(=O)c1ccccc1Br	-15.3%	1.4%	-1.6%	-3.5%	2.51µM*
Cc1nc2ccccc2n1CCc1nc2c3ccccc3nc(=S)n2[nH]1	10µM*	-0.6%	-17.6%	-13.9%	3.55µM*
CCC(=O)NC(=S)Nc1ccc2oc(-c3ccc(OC)cc3)nc2c1	-7.2%	11.8%	19.5%	18.4%	11.1%
CCCC(=O)Nc1ccc(-c2nc3cc(C)ccc3o2)cc1	2.82µM*	-14.1%	-6.7%	-19.6%	3.98µM*
COc1ccc(C)cc1NC(=O)CSc1nnc(COc2ccccc2)n1Cc1ccco1	?	-2.8%	?	-15.0%	-108.5%
Cc1ccc(C(=O)NNC(=S)NCC2CCCO2)cc1[N+](=O)[O-] (configuration not stated)	-22.3%	nt	nt	nt	5.62µM*
CC(C)(C)C(=O)COC(=O)c1cc(-c2cccnc2)nc2ccccc12	35.5µM*	1.5%	-2.0%	-16.7%	?
SMILES	Gal4-VP16 FLuc	Tau FP inhib	Tau fibril ThT	Tau fluor counter	RORg inh
COC(=O)CC1Oc2ccccc2-n2cc(-c3ccc(F)cc3)nc21 (configuration not stated)	nt	-18.8%	-13.8%	?	nt
CC(C)Oc1ccc(S(=O)(=O)N2CCOCC2)cc1NC(=O)c1ccc(N2CCCC2=O)cc1	2.3%	nt	nt	nt	9.2%
Cc1ccsc1C(=O)N(CC(C)C)c1c(N)n(Cc2ccccc2)c(=O)[nH]c1=O	-0.2%	nt	nt	nt	-10.3%
N#C/C(=C\c1ccc(-c2ccccc2)o1)C(=O)Nn1cnnc1	0.5%	9.0%	?	1.5%	0.0%
CCOc1ccccc1Oc1cn[nH]c1-c1ccc(O)cc1O	?	nt	nt	nt	-30.7%
Nc1c(C(=O)Nc2ccccc2Br)sc2nc(-c3cccs3)ccc12	nt	?	?	3.16µM*[quencher]	nt
CSc1ccc(/C=N/NC(=O)CNc2cccc3ccccc23)cc1	?	4.3%	?	?	35.5µM*
CCc1cccc(N(C(=O)c2csnn2)C(C(=O)NC2CCCCC2)c2ccncc2)c1 (configuration not stated)	-11.1%	nt	nt	nt	-24.1%
COc1ccc2[nH]c3c(N4CC(C)OC(C)C4)ncnc3c2c1 (configuration not stated)	-1.2%	8.5%	-24.7%	-13.7%	20.3%
NC(N)=Nc1nc2cc([N+](=O)[O-])ccc2o1	-14.4%	-4.2%	-10.1%	-7.3%	-3.2%
Cc1ccccc1Nc1nc(N)c(C(=O)c2ccccc2Cl)s1	nt	2.7%	-8.9%	-22.2%	nt
CCC1CCC(C(=O)NC(C(=O)Nc2cccc(OC)c2)C(C)C)CC1 (configuration not stated)	nt	-12.8%	-8.8%	-11.7%	nt
O=C(C1CCC1)N1CCCc2cc(S(=O)(=O)N3CCN(c4cccc(Cl)c4)CC3)ccc21	nt	6.8%	3.9%	-13.1%	nt
C/C(=N\Nc1ccccc1)c1c(O)cc(C)oc1=O	-13.0%	-8.7%	?	-14.7%	9.6%
C=CCCCCCCCCC(=O)OC	4.5%	nt	nt	nt	-1.3%[10 µM]
O=C(N/N=C/C1CCCCC1)c1cc(Cl)ccc1O	-14.4%	9.4%	-3.4%	-2.5%	12.6µM*
COc1ccc(-c2noc(-c3cccc(OC)c3OC)n2)cc1	nt	-11.1%	?	-25.1%	nt
CC(C)n1c(-c2ccc(N(C)C)cc2)nc2ccccc21	20µM*	-3.7%	?	-22.6%	3.98µM*
CCCCC(=O)Nc1ccc(C(=O)Nc2ccc(S(=O)(=O)Nc3ccc(C)cc3)cc2)cc1	11.2µM*	?	13.9%	-5.8%	?
CC(C)NC(=O)C1CCN(C(=O)N2CCOc3ccc(Cl)cc32)CC1	nt	-15.3%	?	-13.2%	nt
COc1ccc(N2CCN(CCC3Oc4cc([N+](=O)[O-])ccc4NC3=O)CC2)cc1 (configuration not stated)	-11.1%	13.2%	7.94µM*	?	?
CC(C)=CC(=O)Nc1ccc2c(c1)OCO2	?	-0.2%	-6.3%	-4.2%	11.2µM*
Cc1nn(CCc2n[nH]c(=S)n2-c2ccc(F)cc2)c(C)c1[N+](=O)[O-]	-6.5%	3.3%	-6.2%	-3.7%	?
